Shown are actives, neighbours in structure and some others; about 2.3% of the full set was active somewhere.
Marburg entry inh = inhibitors of Marburg virus binding or cell entry | Marburg virus pseudotyped entry inhibition, cell reporter | Potency, µM (top dose mostly 37.8 µM), without a hit: top-dose activity change, negative = inhibition, hits mostly inhibitors | 300,000 tested, 1.8% active | AID 540276; calls by dose curve; tested in HEK293 cells
AmpC inh no detg = inhibitors of E. coli AmpC beta-lactamase without detergent. 330,000 tested, 0.52% active. Potency, µM (series often up to 57.1 µM), inactives show at the highest dose activity change, negative = inhibition, hits mostly inhibitors. AID 485341. AmpC nitrocefin hydrolysis, absorbance 480 nm, 0.0001% Triton;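 further: plate controls were no compound for no effect and no enzyme for full effect; nearly all actives have a fitted effect of over 20% in size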
Target sequence (P00811 whole entry, looked up): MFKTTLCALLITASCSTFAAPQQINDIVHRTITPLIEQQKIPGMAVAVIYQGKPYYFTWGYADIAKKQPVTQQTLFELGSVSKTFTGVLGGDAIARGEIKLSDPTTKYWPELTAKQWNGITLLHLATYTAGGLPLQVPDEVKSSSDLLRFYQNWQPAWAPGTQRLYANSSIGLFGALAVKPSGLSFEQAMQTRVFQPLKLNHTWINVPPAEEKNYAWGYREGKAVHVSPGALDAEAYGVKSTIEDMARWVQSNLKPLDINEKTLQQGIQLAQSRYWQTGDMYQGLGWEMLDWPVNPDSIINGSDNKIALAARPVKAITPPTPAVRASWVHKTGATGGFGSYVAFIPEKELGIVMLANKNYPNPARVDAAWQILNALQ
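AmpC (5.3 nM in the dispensed reagent) in 20 mM phosphate pH 7.0 with 0.01% (detergent screen) or 0.0001% Triton X-100 was preincubated with compounds for 15 min at room temperature. Nitrocefin was then added from an 800 uM solution, and hydrolysis was followed at 480 nm.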
AmpC detergent = AmpC beta-lactamase inhibition with detergent present; Potency, µM (titrated, usually from 114 µM), for the others: top-dose activity change, negative = inhibition, hits mostly inhibitors; P00811; AmpC hydrolysis of nitrocefin, absorbance 480 nm, 0.01% Triton; 370,000 tested, 0.041% active;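 further: 0% = no-compound wells and -100% = no-enzyme wells; nearly all actives have a fitted effect of over 25% in size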
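AmpC (5.3 nM in the dispensed reagent) in 20 mM phosphate pH 7.0 with 0.01% (detergent screen) or 0.0001% Triton X-100 was preincubated with compounds for 15 min at room temperature. Nitrocefin was then added from an 800 uM solution, and hydrolysis was followed at 480 nm.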
AMA1-RON2 inh = AMA1-RON2 (P. falciparum) interaction inhibition; AlphaScreen AMA1-biotinylated RON2 peptide binding; Potency, µM (highest dose often 58.2 µM), inactives show at the top dose activity change, negative = inhibition, most hits filed as inhibitors; 360,000 tested, 0.2% active; AID 720542;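 further: 0% = vehicle wells and -100% = peptide control; nearly all actives have a fitted effect of over 45% in size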
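AMA1 (3D7) with his tag at 25 nM final met compounds first, then biotinylated RON2 peptide at 25 nM; detection used donor plus acceptor beads, 10 µg/mL apiece, read by AlphaScreen after 30 min at room temperature.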
LASV entry inh = blocks Lassa virus binding to or entry into cells; Lassa virus pseudotype entry inhibition, cell reporter; Potency, µM (series often up to 37.9 µM), for inactives: at the highest dose activity change, negative = inhibition, most hits filed as inhibitors; 300,000 tested, 1.2% active; calls by dose curve; tested in HEK293 cells; further: nearly all actives have a fitted effect of over 50% in size
Starred values were filed as active, the others as inactive; ? = inconclusive; / = no result shown; [ ] = remark or other dose. Unless noted, the call rests on the fitted dose curve; in most records, active means well fitted curve in the direction sought with a large enough effect; inconclusive means small, poorly fitted or top-dose-only effect, or another doubt; inactive means no such curve, though single readings can be large; an effect the other way counts as inactive or inconclusive. Unless noted, on the % scale 0 is the no-effect control and ±100 the full control effect; potency means the concentration at half of the fitted maximal effect.

SMILES	Marburg entry inh	AmpC inh no detg	AmpC detergent	AMA1-RON2 inh	LASV entry inh
COc1cc(SC)ccc1C(=O)Nc1ccc(Br)cn1	/	-10%	0%	6%	/
O=C1c2ccccc2C(=O)c2c(NCCc3ccc(O)cc3)ccc(NCCc3ccc(O)cc3)c21	21µM*	/	/	/	5.2µM*
Cc1ccc(C)c(NC(=S)Nc2cccnc2)c1	?	-12%	-11%	-12%	-3%
CCOc1cc(-c2nc(-c3ccc(-c4ccc(C)cc4)nc3OC)no2)cc(OCC)c1OCC	-8%[46.1 µM]	/	?	/	6%[46.1 µM]
CC(C)N1CCN(C(=O)c2ccc(OC3CCN(CCc4ccccc4)CC3)cc2)CC1	11µM*	67%	7%	-14%	-16%
S=C(NCc1ccc(Cl)cc1Cl)NC1CCCCC1	?	-26%	-11%	-1%[2.32 µM]	8.9µM*
Cc1ccc(-c2ccc(C(=O)NCc3ccc(Cl)cc3)o2)c2ccccc12	5%	?	-13%	-11%	21µM*
Cc1c(/C=N/Nc2nc3ccccc3[nH]2)c2ccccc2n1C	?	-1%	-6%	-32%	?
COc1c(Cl)cc(Cl)cc1/C=N/NC(=O)c1nnn(-c2nonc2N)c1CN1CCC(C)CC1	-29%[46.1 µM]	-32%	-2%	-5%	1%[46.1 µM]
CCCC(=O)Nc1ccc(S(=O)(=O)N2CCCC2)cc1	21%	-23%	-1%	0%	-16%
C/C(=N\NC(=O)C1COc2ccccc2O1)c1ccccn1 (stereo not given)	?	-18%	?	-19%	11µM*
O=C(c1cc(-c2ccc(Br)cc2)on1)N1CCCC1	-1%[46.1 µM]	19%	-6%	1%	?
CC(=O)Nc1ccc(NC(=O)C(C)OC(=O)c2c(C)nn(-c3ccccc3)c2Cl)cc1 (stereo not given)	-9%	77%	1%	2%[11.6 µM]	3.5µM*
Cc1ccc(N2C(=O)[C@@H]3CSC(c4ccc(Cl)cc4)N3C2=O)cc1 (stereo not given in full)	16%[46.1 µM]	/	-2%	/	11%[46.1 µM]
Cc1ccc(OCCCCN2CCC(C)CC2)c(Br)c1	15µM*	3%	?	-28%	?
O=c1[nH]c(CSc2nc3ccccc3[nH]2)nc2c1cnn2-c1ccccc1	?	-26%	0%	-20%	?
c1ccn2cc(-c3ccc4c(c3)OCCO4)nc2c1	/	-5%	4%	-3%	/
COc1ccc(NC(=O)CC2C(=O)N(c3cccc(OC)c3)C(=O)N2CCC2=CCCCC2)cc1 (stereo not given)	?	/	10%	/	11µM*
CSc1ccc(/C=N/Nc2nc(C)cc(C)n2)cc1	4%	-12%	4%	60%	7.1µM*
Cc1nn(-c2ccccc2)c(Cl)c1C(=O)OC(C)C(=O)Nc1ccc2c(c1)OCO2 (stereo not given)	-1%	-9%	?	-14%	-7%
COc1ccc(COc2ccsc2C(=O)Nc2ccc(Cl)cc2)cc1	-10%	0.35µM*	0%	-1%	-6%
COc1cc(OC)cc(-c2cc3nc(C)c(CCC(=O)NCc4ccccc4)c(C)n3n2)c1	11µM*	105%	-2%	-16%	8.9µM*
Cc1ccc(-n2c(=O)c3c(c4cc(C)ccc4n3C)n(CC(=O)Nc3ccc(F)cc3)c2=O)cc1	/	/	-1%	/	-6%[46.1 µM]
CCOC(=O)c1c(C)[nH]c(C(=O)N/N=C\c2ccccc2O)c1C	?	-40%	-12%	78%	8.9µM*
CCC(=O)c1ccc(OCc2ccc(C(=O)c3ccccc3)cc2)cc1	?	-15%	-14%	-4%	5µM*
SMILES	Marburg entry inh	AmpC inh no detg	AmpC detergent	AMA1-RON2 inh	LASV entry inh
COc1cc2nc(N3CCN(C(=O)C4COc5ccccc5O4)CC3)nc(N)c2cc1OC (stereo not given)	12µM*	129%	-5%	-19%	?
O=S(=O)(c1ccc(NC(=S)NN=Cc2ccccc2O)cc1)N1CCCCC1	?	/	/	35%	6.3µM*
COC(=O)C(Cc1c[nH]c2ccccc12)NC(=O)c1cccs1 (stereo not given)	/	-19%	0%	-8%	/
CCCCCCCCCC(=O)N/N=C/c1ccc(C)s1	?	-26%	12%	0%	9.2µM*
COc1ccc2c(c1)[C@@]1(OCCC=C[C@@H]1C)C(=O)N2CC=C(C)CCC=C(C)C	-10%[14.2 µM]	/	/	/	/
CCn1ncc([C@@H]2C[C@H]3CN(Cc4cccc(Cl)c4)C(=O)[C@]34CCCN24)c1C	8%[46.1 µM]	35%	5%	10%	-9%
COCCNC(=S)N1CCc2cc(OC)c(OC)cc2C1COc1ccc(F)cc1 (stereo not given)	-17%[46.1 µM]	146%	-8%	-10%	-5%[46.1 µM]
